Measurements taken from PubChem BioAssay (NCATS).
Records with an inconclusive call do not appear. Unmarked numbers belong to inactive results. Active and inactive are the calls of the source. Calls follow the shape of the full dose curve.

Assay: Primary qHTS for inhibitors of SARS-S pseudo-typed particle cell entry (AID 1479145); also: nearly all actives have a fitted effect of over 45% in size
Settings: SARS-S pseudotyped particle cell entry, luciferase reporter; series mostly up to 57.1 µM; activity change, negative = inhibition: at the top concentration
% is scaled to controls: 0 for no effect and ±100 for the full control effect.

Row | Compound | outcome | activity change, negative = inhibition
1 | C[C@@H](O)[C@H](N)C(=O)O | inactive [at 26.4 µM] | –
2 | O=c1cc(CO)occ1O | inactive | –
3 | CC(=O)Oc1ccc2c(c1)CC[C@@H]1[C@@H]2CC[C@]2(C)[C@@H](O)CC[C@@H]12 | inactive | –
4 | O=C(O)c1ccc(OCCCOc2ccc(C(=O)O)cc2)cc1 | – | -1.66%
5 | COc1ccc2c(c1)c(CC(=O)OCC(=O)O)c(C)n2C(=O)c1ccc(Cl)cc1 | – | -25.6%
6 | CCCSS/C(CCO)=C(\C)N(C=O)Cc1cnc(C)nc1N | – | -28.7%
7 | CC(C)c1cc2c(cc1S(=O)(=O)O)[C@@]1(C)CCC[C@@](C)(C(=O)O)[C@@H]1CC2 | – | -25.2%
8 | COc1cc(NS(=O)(=O)c2ccc(N)cc2)nc(OC)n1 | – | -7.61%
9 | CCOc1ccc2nc(S(N)(=O)=O)sc2c1 | inactive | –
10 | C#C[C@]1(O)CC[C@H]2[C@@H]3CCC4=CC(=O)CC[C@@H]4[C@H]3CC[C@@]21C | – | -14%
11 | Nc1nc2ncc(CNc3ccc(C(=O)N[C@@H](CCC(=O)O)C(=O)O)cc3)nc2c(=O)[nH]1 | – | -26.1%
12 | OC[C@H]1O[C@@H](O[C@@H]2[C@@H](CO)O[C@](O)(CO)[C@H]2O)[C@H](O)[C@@H](O)[C@H]1O | inactive | –
13 | O=C(O)CCNC(=O)c1ccccc1 | – | -6.34%
14 | Cc1ccc(C(=O)Oc2ccc(C(O)CNC(C)(C)C)cc2OC(=O)c2ccc(C)cc2)cc1 (stereo unspecified) | inactive | –
15 | COc1ccc(CN(CCN(C)C)c2ncccn2)cc1 | – | -17.8%
16 | CCOC(=O)OC(C)OC(=O)[C@@H]1N2C(=O)[C@@H](NC(=O)[C@H](N)c3ccccc3)[C@H]2SC1(C)C (stereo partly specified) | – | 1.9%
17 | COc1ccccc1N1CCN(CCCNc2cc(=O)n(C)c(=O)n2C)CC1 | – | -29.6%
18 | NCCNC(=O)c1ccc(Cl)cn1 | – | -11.2%
19 | OC[C@@H](O)[C@H](O)[C@H](O)[C@@H](O)CO | – | -18.4%

Row | Compound | outcome | activity change, negative = inhibition
20 | COCCc1ccc(OCC(O)CNC(C)C)cc1 (stereo unspecified) | inactive | –
21 | Cc1ccc2c(Cl)cc(Cl)c(O)c2n1 | inactive | –
22 | C#C[C@]1(O)CC[C@H]2[C@@H]3CCc4cc(OC)ccc4[C@H]3CC[C@@]21C | – | -18.3%
23 | CC(=O)O[C@H]1C[C@@H]2CC[C@@H]3[C@H](CC[C@@]4(C)[C@H]3C[C@H]([N+]3(C)CCCCC3)[C@@H]4OC(C)=O)[C@@]2(C)C[C@@H]1N1CCCCC1 | – | -15.6%
24 | C=Cc1c(C)c2cc3[nH]c(cc4nc(cc5nc(cc1[nH]2)C(C)=C5CCC(=O)O)C(CCC(=O)O)=C4C)c(C)c3C=C | – | -8.4%
25 | CCN(CC)CC(=O)Nc1c(C)cccc1C(=O)OC | – | -15.9%
26 | c1ccc2[nH]c(-c3cscn3)nc2c1 | inactive | –
27 | CCNC(=O)NCCCOc1cccc(CN2CCCCC2)c1 | – | 4.21%
28 | CCOC(=O)c1ccc(NC(=O)CN2CCCCC2)cc1 | – | 4.03%
29 | CC(C(=O)O)c1ccc2c(c1)Cc1cccnc1O2 (stereo unspecified) | inactive | –
30 | Nc1ccc(C(=O)NCC(=O)O)cc1 | inactive | –
31 | C/C(=C(\CCOP(=O)(O)O)SC(=O)c1ccccc1)N(C=O)Cc1cnc(C)nc1N | inactive [at 5.34 µM] | –
32 | CNC(=O)c1c(I)c(NC(=O)CCCCC(=O)Nc2c(I)c(C(=O)O)c(I)c(C(=O)NC)c2I)c(I)c(C(=O)O)c1I | inactive | –
33 | OCC(CO)N[C@H]1C[C@](O)(CO)[C@@H](O)[C@H](O)[C@H]1O | inactive | –
34 | C[C@H]1NCc2cc(-c3ccc4c(=O)c(C(=O)O)cn(C5CC5)c4c3OC(F)F)ccc21 | – | 1.3% [at 26.4 µM]
35 | COc1cccc(N(C)C(=S)Oc2ccc3c(c2)CCCC3)n1 | – | 3.12%
36 | NC(CSCC(=O)O)C(=O)O (stereo unspecified) | – | -8.15%
37 | CC1(C)O[C@@H]2C[C@H]3[C@@H]4CCC5=CC(=O)CC[C@]5(C)[C@@]4(F)[C@@H](O)C[C@]3(C)[C@]2(C(=O)CCl)O1 | inactive | –
38 | CCC(=O)c1ccc(O)cc1 | inactive | –

Assay: Primary qHTS for Huh7 cytotoxicity: counterscreen for inhibitors of MERS-S pseudotyped particle cell entry (AID 1479147)
Settings: cell viability read-out; series mostly up to 57.1 µM; activity change, negative = cytotoxicity: at the top concentration

Row | Compound | outcome | activity change, negative = cytotoxicity
39 | C[C@@H](O)[C@H](N)C(=O)O | inactive [at 26.4 µM] | –
40 | O=c1cc(CO)occ1O | inactive | –
41 | CC(=O)Oc1ccc2c(c1)CC[C@@H]1[C@@H]2CC[C@]2(C)[C@@H](O)CC[C@@H]12 | inactive | –
42 | O=C(O)c1ccc(OCCCOc2ccc(C(=O)O)cc2)cc1 | inactive | –
43 | COc1ccc2c(c1)c(CC(=O)OCC(=O)O)c(C)n2C(=O)c1ccc(Cl)cc1 | inactive | –
44 | CCCSS/C(CCO)=C(\C)N(C=O)Cc1cnc(C)nc1N | inactive | –
45 | CC(C)c1cc2c(cc1S(=O)(=O)O)[C@@]1(C)CCC[C@@](C)(C(=O)O)[C@@H]1CC2 | inactive | –
46 | COc1cc(NS(=O)(=O)c2ccc(N)cc2)nc(OC)n1 | inactive | –
47 | CCOc1ccc2nc(S(N)(=O)=O)sc2c1 | inactive | –
48 | C#C[C@]1(O)CC[C@H]2[C@@H]3CCC4=CC(=O)CC[C@@H]4[C@H]3CC[C@@]21C | – | -14.1%
49 | Nc1nc2ncc(CNc3ccc(C(=O)N[C@@H](CCC(=O)O)C(=O)O)cc3)nc2c(=O)[nH]1 | inactive | –
50 | OC[C@H]1O[C@@H](O[C@@H]2[C@@H](CO)O[C@](O)(CO)[C@H]2O)[C@H](O)[C@@H](O)[C@H]1O | inactive | –
51 | O=C(O)CCNC(=O)c1ccccc1 | inactive | –
52 | Cc1ccc(C(=O)Oc2ccc(C(O)CNC(C)(C)C)cc2OC(=O)c2ccc(C)cc2)cc1 (stereo unspecified) | – | 0.165%
53 | COc1ccc(CN(CCN(C)C)c2ncccn2)cc1 | – | 0.647%
54 | CCOC(=O)OC(C)OC(=O)[C@@H]1N2C(=O)[C@@H](NC(=O)[C@H](N)c3ccccc3)[C@H]2SC1(C)C (stereo partly specified) | inactive | –
55 | COc1ccccc1N1CCN(CCCNc2cc(=O)n(C)c(=O)n2C)CC1 | inactive | –
56 | NCCNC(=O)c1ccc(Cl)cn1 | inactive | –
57 | OC[C@@H](O)[C@H](O)[C@H](O)[C@@H](O)CO | – | -1.97%

Row | Compound | outcome | activity change, negative = cytotoxicity
58 | COCCc1ccc(OCC(O)CNC(C)C)cc1 (stereo unspecified) | inactive | –
59 | Cc1ccc2c(Cl)cc(Cl)c(O)c2n1 | inactive | –
60 | C#C[C@]1(O)CC[C@H]2[C@@H]3CCc4cc(OC)ccc4[C@H]3CC[C@@]21C | inactive | –
61 | CC(=O)O[C@H]1C[C@@H]2CC[C@@H]3[C@H](CC[C@@]4(C)[C@H]3C[C@H]([N+]3(C)CCCCC3)[C@@H]4OC(C)=O)[C@@]2(C)C[C@@H]1N1CCCCC1 | inactive | –
62 | C=Cc1c(C)c2cc3[nH]c(cc4nc(cc5nc(cc1[nH]2)C(C)=C5CCC(=O)O)C(CCC(=O)O)=C4C)c(C)c3C=C | inactive | –
63 | CCN(CC)CC(=O)Nc1c(C)cccc1C(=O)OC | – | -0.587%
64 | c1ccc2[nH]c(-c3cscn3)nc2c1 | – | 2.26%
65 | CCNC(=O)NCCCOc1cccc(CN2CCCCC2)c1 | inactive | –
66 | CCOC(=O)c1ccc(NC(=O)CN2CCCCC2)cc1 | – | -7.2%
67 | CC(C(=O)O)c1ccc2c(c1)Cc1cccnc1O2 (stereo unspecified) | inactive | –
68 | Nc1ccc(C(=O)NCC(=O)O)cc1 | inactive | –
69 | C/C(=C(\CCOP(=O)(O)O)SC(=O)c1ccccc1)N(C=O)Cc1cnc(C)nc1N | inactive [at 5.34 µM] | –
70 | CNC(=O)c1c(I)c(NC(=O)CCCCC(=O)Nc2c(I)c(C(=O)O)c(I)c(C(=O)NC)c2I)c(I)c(C(=O)O)c1I | – | -5.1%
71 | OCC(CO)N[C@H]1C[C@](O)(CO)[C@@H](O)[C@H](O)[C@H]1O | – | -8.76%
72 | C[C@H]1NCc2cc(-c3ccc4c(=O)c(C(=O)O)cn(C5CC5)c4c3OC(F)F)ccc21 | inactive [at 26.4 µM] | –
73 | COc1cccc(N(C)C(=S)Oc2ccc3c(c2)CCCC3)n1 | – | -7.17%
74 | NC(CSCC(=O)O)C(=O)O (stereo unspecified) | – | 0.195%
75 | CC1(C)O[C@@H]2C[C@H]3[C@@H]4CCC5=CC(=O)CC[C@]5(C)[C@@]4(F)[C@@H](O)C[C@]3(C)[C@]2(C(=O)CCl)O1 | – | 2.17%
76 | CCC(=O)c1ccc(O)cc1 | inactive | –
